Screening results from PubChem BioAssay.
Hits are enriched below; roughly 7% of the tested compounds scored in any of these assays.
DRD3 agonist: D3 dopamine receptor (human) agonism; 0.58% of 410,000 active; D3R DiscoveRx beta-arrestin cells, luminescence, 90 min; max activation, %; P35462; AID 652048; in the data active means max activation above about 30%; further: 0% is about no effect
Target sequence (P35462 whole entry, looked up): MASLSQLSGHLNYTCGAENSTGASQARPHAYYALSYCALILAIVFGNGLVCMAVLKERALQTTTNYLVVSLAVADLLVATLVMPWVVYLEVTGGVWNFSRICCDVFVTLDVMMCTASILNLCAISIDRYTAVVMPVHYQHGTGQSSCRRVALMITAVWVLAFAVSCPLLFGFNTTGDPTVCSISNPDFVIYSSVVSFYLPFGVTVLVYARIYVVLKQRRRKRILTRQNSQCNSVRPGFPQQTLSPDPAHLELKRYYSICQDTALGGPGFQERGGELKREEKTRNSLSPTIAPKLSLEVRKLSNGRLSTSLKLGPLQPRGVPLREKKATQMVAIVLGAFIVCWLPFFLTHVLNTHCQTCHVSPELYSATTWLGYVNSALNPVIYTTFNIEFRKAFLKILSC
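Agonist mode: compounds and dopamine controls were applied to plated cells for 90 min at 37 degrees C after an overnight attachment at 1500 cells/well. Luminescent read-out followed 30 - 60 minutes at room temperature with DiscoveRx detection reagent.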
ATXN viability: cell viability loss in ATXN counter-screen; 0.49% of 400,000 active; Potency, µM (highest dose often 56.7 µM), actives largely listed as cytotoxic; S2 cells (HEK-293 line with an ATXN2-luciferase reporter) viability, CellTiter-Fluor protease fluorescence, 24 h; further: potency means the concentration at half of the fitted maximal effect; nearly all actives have a fitted effect of over 40% in size
ATXN2 expr inh: inhibitors of ATXN2 expression | HEK-293 ATXN2-luciferase reporter, luminescence, 24 h | Potency, µM (titrated, usually from 57 µM), for inactives: top-dose activity change, negative = inhibition, most hits filed as inhibitors | 0.72% of 360,000 active | AID 1745845; further: potency means the concentration at half of the fitted maximal effect; on the % scale 0 is the no-effect control and ±100 the full control effect; nearly all actives have a fitted effect of over 55% in size
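ATXN2-luciferase reporter cells (luciferase flanked by upstream and downstream ATXN2 gene portions) were treated 24 h at 37 °C with compounds at up to 57 uM. SteadyGlo luminescence gave expression; GF-AFC fluorescence gave viability.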
DRD3 antagonist: antagonists of human D3 dopamine receptor; D3R cells, DiscoveRx beta-arrestin luminescence, antagonist mode; stronger effect = lower value; AID 652054; max response, negative = inhibition, %; 2.5% of 360,000 active; in the data active means max response below about -50%; inconclusive means no clear call, values can overlap the other calls; further: on the % scale 0 is the no-effect control and ±100 the full control effect
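Cells expressing the human receptor were seeded at 1500 cells/well, incubated overnight at 37 degrees C in 5% CO2, then exposed to library compounds with dopamine controls for 90 minutes at 37 degrees C before luminescent detection.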
IL-1B inflam inh: blocks inflammasome-driven IL-1 beta release; THP-1 LPS/ATP IL-1B secretion, AlphaLISA, 16 h; stronger effect = lower value; activity change, % at 57.5 µM; 4.7% of 360,000 active; in the data active means activity change below about -50%; inconclusive means mostly about -30% to -49%; further: on the % scale 0 is the no-effect control and ±100 the full control effect
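Secreted IL-1B measured by AlphaLISA bead assay after 16 h compound exposure of THP-1 cells; compounds (final up to 57.5 uM) added 1 h before LPS (250 ng/mL) and ATP (1.25 mM) stimulation; lower signal means less secretion.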
Integrin act MD: activators of alpha7 integrin expression for muscular dystrophy; alpha7betagal myoblasts, beta-gal FDG fluorescence, 48 h; Potency, µM (series often up to 38.3 µM), without a hit: top-dose activation, most hits filed as activators; 0.064% of 350,000 active;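 further: potency means the concentration at half of the fitted maximal effect; 100% = response of the positive control SU9516; nearly all actives have a fitted effect of over 60% in size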
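Alpha7betagal+/- myoblasts (passage 13) were plated 16-24 hr, then exposed to compounds (1:260 dilution of DMSO stock) for 48 hours at 37C. After MPER lysis, β-galactosidase reporter activity was read as FDG fluorescence (ex 480/em 540) after 30 minutes.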
The depositor's hits bear a star; i = inactive; ? = inconclusive; . = not tested or not shown; ! = not active in a repeat; [ ] = another dose, or the depositor's remark. Unless noted, the call rests on the fitted dose curve; in most records, active means well fitted curve in the direction sought with a large enough effect; inconclusive means small, poorly fitted or top-dose-only effect, or another doubt; inactive means no such curve, though single readings can be large; an effect the other way counts as inactive or inconclusive.

SMILES	DRD3 agonist	ATXN viability	ATXN2 expr inh	DRD3 antagonist	IL-1B inflam inh	Integrin act MD
COc1cc2oc3ccccc3c(=O)c2cc1OC	0	i	6%	5	-51*	-5%
COC(=O)c1cc(=O)n(Cc2ccc(OC)c(OC)c2)c(=Nc2ccc(F)cc2)s1	-1	i	-38%	-13	-23	-12%
Cc1cccc(N2CCN(CCNC(=O)C3COc4ccccc4C3)CC2)c1C (stereo not drawn)	27	i	-8%	.	.	.
O=C(OCn1ncc(Br)c(Br)c1=O)c1ccc(F)cc1	-13	14µM*	7.9µM*	-83*	-97*	-53%
CC(=O)N1CCSc2ccc(S(=O)(=O)NCCc3ccc(C)cc3)cc21	-8	i	-19%	8	?	8%
O=C(COC(=O)Cc1n[nH]c(=O)c2ccccc12)NNC(=O)c1ccc(Cl)cc1	-26	?	-30%	-131*	12	-8%
CC(C)OC(=O)CCCCCN1C(=O)CSC1=S	-1	i	-7%	-22	-56*	-64%
CCC(=O)Nc1ccc(/C=C(\C(C)=O)C(=O)c2ccccc2)cc1	-2	?	?	-26	-98*	-44%
CCCCCCc1cc2cc(S(=O)(=O)c3ccc(F)cc3)c(=O)oc2cc1O	49*	.	?	12	-1	27%
O=C1CCCC2=C1C(Cc1ccccc1)C1=C(CCCC1=O)O2	-1	i	-1%	2	7	-22%
COc1cccc(CNC(=O)c2sc3nc4n(c(=O)c3c2C)CCC4)c1	-1	.	.	.	.	.
Cc1coc2cc3oc(=O)c(CC(=O)N4C[C@H]5C[C@@H](C4)c4cccc(=O)n4C5)c(C)c3cc12	7	i	-3%	-15	5	-24%
CCOC(=O)c1ccc(N=c2sc(C(=O)OC)cc(=O)n2-c2ccc(C(=O)OCC)cc2)cc1	-7	?	?	-6	-72*	-22%
CCc1nnc(NC(=O)c2ccc(S(=O)(=O)N3CCN(Cc4ccccc4)CC3)cc2)s1	1	i	1%	-10	2	4%
COc1ccc(C(NC(=O)C2CCN(CCCOc3ccccc3)CC2)c2cccs2)cc1 (stereo not drawn)	-12	i	-14%	-75*	-56*	.
CNS(=O)(=O)c1cccc(C(=O)OCC(=O)c2ccc3c(c2)OCCO3)c1	-7	i	18µM*	-9	-6	22%
CC(C)n1cc(CN2CCC(n3nccc3NC(=O)Cc3ccccc3)CC2)cn1	-18	i	3%	-15	5	-18%
CCOC(=O)C(NC(=O)c1cccc(Cl)c1)(OCc1ccccc1)C(F)(F)F (stereo not drawn)	-13	i	-28%	-10	-2	-20%
CO/N=C/NC(=O)N1OC[C@@H]2COc3ccc4ccccc4c3[C@@H]21	2	i	5%	-15	-8	18%
CCCCCC(=O)Nc1ccccc1N1CCN(c2ccccc2)CC1	15	i	-23%	?	-88*	14%
CS(=O)(=O)c1ccc2nnn(OCC(=O)Nc3ccc(Br)cc3Br)c2c1	2	i	-1%	5	-14	-57%
CC1CCN(C(=O)CSc2ccc(-c3ccc(F)cc3)nn2)CC1	1	i	4%	-23	15	15%
CCOC(=O)C1(CCOc2ccccc2)CCN(Cc2cccc(F)c2)CC1	-27	?	-74%	-53*	?	-66%
CNC(=O)/C(C#N)=C/c1c(N(Cc2ccccc2)Cc2ccccc2)nc2c(C)cccn2c1=O	-3	?	-7%	-19	?	-26%
Cc1cccc(N(Cc2cc(=O)[nH]c3ccccc23)C(=O)CCl)c1	0	?	.	11	-107*	-14%
SMILES	DRD3 agonist	ATXN viability	ATXN2 expr inh	DRD3 antagonist	IL-1B inflam inh	Integrin act MD
CCCCCCSc1ccc(-c2nc3cc(C)ccn3c2NC2CCCCC2)cc1	-12	?	-25%	36	-70*!	13%
CCOC(=O)CC1C(=O)NCCN1C(=O)c1ccc(Cl)cc1Cl (stereo not drawn)	5	i	9%	-2	29	9%
CCOc1ccc(S(=O)(=O)Nc2nc3ccccc3nc2-n2ccc(=NC(=O)c3ccccc3C)cc2)cc1	18	.	-12%	15	?	-13%
Cc1noc(C)c1COc1cccc(C(=O)Nc2ccccc2N2CCOCC2)c1	-6	i	-12%	-2	-101*	?
CC(=O)OC(COc1ccccc1)Cn1cnc2ccccc21 (stereo not drawn)	0	i	-1%	0	3	-5%
Clc1cccc(Cl)c1Cn1cnc2c(N3CCCCCC3)ncnc21	-3	i	?	19	-74*	-23%
C=CCn1c(CSc2nc3ccccc3s2)nnc1SCC(=O)OCC	1	?	5%	5	22	13%
COC(=O)C1=C(C)N(Cc2ccccc2)C(=NCc2ccccc2)N[C@H]1c1cccc(C(F)(F)F)c1	33*	.	?	22	?	-44%
COc1ccccc1CNc1ccc2c(c1)CCC2	-3	i	2%	-7	-60*	-38%
O=C(N/N=C/C(Cl)=C/c1ccccc1)c1ccncc1	3	i	-28%	7	-92*	9%
CCC(=O)Nc1ccc2c(c1)nc(CCN1CCN(c3ccccc3)CC1)n2C	6	i	.	-62*	0	-18%
Cc1n[nH]c(C)c1-c1nc2ccccc2[nH]1	0	i	-3%	-5	-60*	3%
CN(C)c1ccc(/C=N/N2C(=S)SC(C)(C)C2N(O)C(=O)Nc2ccc([N+](=O)[O-])cc2)cc1 (stereo not drawn)	-2	i	3%	-67*	?	-9%
Cc1cc(-c2nn(-c3ccccc3F)cc2CN2CCC(O)CC2)c(C)s1	-16	i	.	-19	-10	1%
C1=CC2CC1CC2CN1CCN(Cc2ccccc2)CC1 (stereo not drawn)	-22	i	-29%	-53*	8	-23%
CC(=O)COc1ccc(-c2csnn2)cc1	-1	i	41%	-24	-9	-5%
COc1cccc2oc(-c3ccco3)cc(=O)c12	-7	?	-39%	-54*	-101*	-7%
CCN(CC)CCCNC(=O)c1cc2c(Cl)nc3ccccc3c2s1	-28	i	-25%	-54*	?	-26%
CCc1ccc(CN(C)C(=O)c2cc(S(=O)(=O)N3CCN(CC)CC3)ccc2Cl)cc1	-13	i	-10%	-4	-67*	-11%
O=C(CCc1nc(-c2ccccc2F)no1)NC1CCN(Cc2ccccc2)CC1	-1	i	-11%	-51*	-7	9%
Cc1ccc(CN2CCC[C@]3(N[C@H](c4ccc(C(F)(F)F)cc4)[C@@H]4C(=O)N(Cc5ccccc5)C(=O)[C@@H]43)C2=O)cc1	0	i	-6%	5	-14	-4%
